Test results taken from PubChem BioAssay (NCI).
The panel holds about 83,000 compounds, 20% with a hit somewhere; the sample as a whole holds those more often.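 Single-dose data. Exposure time 48 hours. Values below 10 considered active.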 A number with no mark means an inactive call. The source made the active and inactive calls.

Each compound was assayed on HCT-116 colon (assay: NCI-60 one-dose screen, 48 h (100 = growth as untreated, 0 = no growth, -100 = all killed)). Settings: 10 µM unless noted.
Description: Growth inhibition of the HCT-116 human tumor cell line is measured as a screen for anti-cancer activity. Cells are grown in 96 well plates and exposed to the test compound for 48 hours. Compounds are tested at a single concentration, which is 10^-5 M for most compounds. The reported endpoint is percent growth (GI% or GIPRCNT), where numbers from 0 - 100% represent growth inhibition, and numbers from -100% - 0 represent cell death. For example, a value of 40 represents 60% growth inhibition. A value of 0 means no net growth occurred over the course of the experiment. A value of -40 indicates 40% of cells at the beginning of the experiment died by the end of the experiment. A value of -100 means all cells are dead at the end of the experiment.
NCI-60 Human Tumor Cell Lines Screen was performed using the standard one-dose NCI protocol, which is described in more detail at https://dtp.cancer.gov/discovery_development/nci-60/default.htm.
Compounds with GIPRCNT values below 10 were considered active. Activity score was based on GIPRCNT using the following formula: […]
Score is 0 for GIPRCNT values of 100 or above, 50 for GIPRCNT values of 0, and 100 for GIPRCNT values of -100.

**Q.** `Cn1ccnc1C(=O)/C=C/c1ccc(NC(=O)Nc2ccccc2)cc1` was tested. Which growth did it give?
**A.** 3.54% (active)

**Q.** With `Nc1cc(-c2c[nH]c3ccc(F)cc23)nc2cc(-c3c[nH]c4ccc(F)cc34)nn12` as the compound, how does the growth read?
**A.** 31.9%

**Q.** Which growth does the source give for `COc1cc(/C=C/C(=O)c2ccc(C(F)(F)F)cc2)ccc1Oc1nc(NCCO)nc(N2CCOCC2)n1` here?
**A.** -18.5% (active)

**Q.** How did the growth turn out when `COC(=O)C(C)NS(=O)(=O)/N=C1\NC(=O)NC1=C(Cl)Cl` (stereo not given) was run?
**A.** 102%

**Q.** Which growth does the source give for `Cc1nc2cnc(N)c(C#Cc3cncc(C(=O)Nc4ccc(Cl)c(C(F)(F)F)c4)c3)c2nc1C` here?
**A.** 15.4%

**Q.** For `COc1ccc2[nH]cc(-c3cc(N)n4nc(-c5c[nH]c6ccc(OC)cc56)cc4n3)c2c1`, which growth is on record?
**A.** -88.2% (active)

**Q.** With `N#Cc1nc(-c2ccccc2)oc1S(=O)(=O)N1CCCCC1` as the compound, how does the growth read?
**A.** 21.2%

**Q.** `NS(=O)(=O)c1cccc(Nc2nc(SCC(=O)c3ccc([N+](=O)[O-])cc3)nc3ccccc23)c1` was tested. Which growth did it give?
**A.** 36.8%

**Q.** With `CCOC(=O)c1c(NC(=O)c2cccc(C(F)(F)F)c2)sc2cc(O)ccc12` as the compound, how does the growth read?
**A.** 91.7%

**Q.** With `O=C(NNc1nc2cc(F)ccc2n2c(CN3CC4(COC4)C3)ccc12)c1cnccn1` as the compound, how does the growth read?
**A.** 22%

**Q.** `CN(C)CCCNc1c2ccccc2nc2c1oc1ccc(Cl)cc12` was tested. Which growth did it give?
**A.** 22.5%

**Q.** With `COc1cc(OC)c(C2C(Cl)C(=O)N2Nc2ncnc3ccccc23)cc1OC` (stereo not given) as the compound, how does the growth read?
**A.** 96.5%

**Q.** How did the growth turn out when `Clc1ccc2c(OCCCN3CCOCC3)c3oc4ccccc4c3nc2c1` was run?
**A.** 17.7%

**Q.** With `Cn1ccnc1C(=O)/C=C/c1ccc(NC(=O)Nc2ccc(F)cc2)cc1` as the compound, how does the growth read?
**A.** 17.1%

**Q.** Which growth does the source give for `O=C1Nc2ccc(Cl)cc2/C1=C/c1ccc(OCC(=O)c2ccc(Br)cc2)cc1` here?
**A.** 95.5%

**Q.** How did the growth turn out when `OC1CCN(CCCOc2c3ccccc3nc3c2oc2ccc(Cl)cc23)CC1` was run?
**A.** 15.9%

**Q.** Which growth does the source give for `Nc1ncc(-c2ccc3ncnc(N4CCc5cc(F)c(Cl)cc54)c3c2)cc1CO` here?
**A.** 6.3% (active)

**Q.** With `N#Cc1nc(-c2ccccc2)oc1S(=O)(=O)N1CCN(CCc2ccccn2)CC1` as the compound, how does the growth read?
**A.** 11.9%

**Q.** How did the growth turn out when `COc1ccc(NC(=O)c2sc3nc(-c4cnccn4)cc(-c4cccs4)c3c2N)cc1` was run?
**A.** 61.9%

**Q.** How did the growth turn out when `COc1cc(/C=C/C(=O)c2cc(OC)c(OC)c(OC)c2)ccc1OCc1ccccc1` was run?
**A.** 6.71% (active)

**Q.** Which growth does the source give for `N#Cc1c(-c2ccc(Cl)cc2)nc(SCc2ccc(F)cc2)nc1N1CCNCC1` here?
**A.** -93.8% (active)

**Q.** With `COc1cc(-c2ccc3ncnc(NC(C)c4ccccc4)c3c2)cnc1OC` (stereo not given) as the compound, how does the growth read?
**A.** 76.8%

**Q.** `O=c1[nH]c2ccc(Cl)cc2cc1CSc1ccccc1Nc1nccc(-c2ccc(Cl)cc2)n1` was tested. Which growth did it give?
**A.** 90.4%

**Q.** `Nc1nc(N)c2c(n1)NC(c1ccc(F)cc1)CC(c1ccc(Nc3nc(NCCO)nc(Nc4ccc(Cl)cc4)n3)cc1)=N2` (stereo not given) was tested. Which growth did it give?
**A.** -67.4% (active)

**Q.** For `CCC/C=C/C=C/C(=O)N[C@@H](Cc1cc(F)cc(F)c1)C(=O)N[C@@H]1C(=O)N2CCC[C@H]2C(=O)N2CCCC[C@H]2C(=O)N[C@@H](C)C(=O)N2C[C@H](C)C[C@H]2C(=O)O[C@H]1C`, which growth is on record?
**A.** 13.4%

**Q.** For `O=C(CCN1C(=O)/C(=C/c2ccccc2F)SC1=S)N1CCOCC1`, which growth is on record?
**A.** 81.9%

**Q.** With `CC(C)(C)Nc1nc2c(OCCc3ccccc3)cccn2c1-c1ccc(Cl)cc1` as the compound, how does the growth read?
**A.** 8.63% (active)

**Q.** How did the growth turn out when `CC1=C(C)C(=O)C(Nc2cccc(C(F)(F)F)c2)=C(Cl)C1=O` was run?
**A.** 33.9%

**Q.** Which growth does the source give for `CCN1C(=S)N(CC)C2C1N=C(SC)N2/N=C/C=C/c1ccccc1[N+](=O)[O-]` (stereo not given) here?
**A.** 82.2%

**Q.** Which growth does the source give for `N[C@@H](Cc1cn(-c2ccnc3ccccc23)nn1)C(=O)O` here?
**A.** 104%

**Q.** `CN(C)CCCOc1c2ccccc2nc2c1oc1ccc(Cl)cc12` was tested. Which growth did it give?
**A.** 10.9%

**Q.** `Fc1ccc(-c2cc3nc(C(Cl)Cl)nc(-c4ccc(Cl)cc4)n3n2)cc1` was tested. Which growth did it give?
**A.** 11.7%

**Q.** `COc1cc2nc(-c3ccc(Cl)cc3)cc(OCCCNCC3CCCO3)c2cc1OC` (stereo not given) was tested. Which growth did it give?
**A.** 25.1%

**Q.** How did the growth turn out when `CCOC(=O)c1c(Nc2ccccc2)nn2c(N)c(C#N)c(-c3ccccc3)nc12` was run?
**A.** 78.3%

**Q.** How did the growth turn out when `COc1cc(/C=C/C(=O)c2cc(OC)c(OC)c(OC)c2)ccc1Oc1nc(NCCO)nc(N2CCOCC2)n1` was run?
**A.** -79.3% (active)

**Q.** How did the growth turn out when `CN(C)CCCNc1c2ccc(Cl)cc2nc2c1oc1ccccc12` was run?
**A.** -19.8% (active)

**Q.** `CCCC(=O)NC(c1ccc(N(CC)CC)cc1)c1cc(C)c2cccnc2c1O` (stereo not given) was tested. Which growth did it give?
**A.** 16.8%

**Q.** With `COc1cc(/C=C/C(=O)c2ccccc2)ccc1Oc1nc(NCCO)nc(N2CCOCC2)n1` as the compound, how does the growth read?
**A.** 69.5%

**Q.** For `CCN1CCN(S(=O)(=O)c2oc(-c3ccc(Cl)cc3)nc2C#N)CC1`, which growth is on record?
**A.** 11.6%

**Q.** `Cn1cc(-c2cc(N)n3nc(-c4cn(C)c5ccc(Br)cc45)cc3n2)c2cc(Br)ccc21` was tested. Which growth did it give?
**A.** 57%
